# PubChem BioAssay (NCATS)
# Results filed as inconclusive are left out. Calls of active or inactive are those of the source. Calls come from the whole dose curve; as a rule, active = well fitted curve in either direction with a large enough effect (not every such curve was filed as active); inconclusive = small, poorly fitted or top-dose-only effect, or another doubt; inactive = flat fitted curve, though single readings scatter.
# Target: Mitogen-activated protein kinase 10 (Mus musculus) (UniProt Q61831)
# Test: JNK3 AlphaScreen Assay (AID 530);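 note: kinase came from lysate of stimulated human HepG2 cells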
# Conditions: JNK3 lysate, c-Jun phosphorylation; series mostly up to 57.1 µM; activity change, negative = inhibition: at the top concentration
# In short: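 Phosphorylation of biotinylated GST-cJun(1-79) at Ser73 is measured by AlphaScreen proximity luminescence. Enzyme is JNK3 in HepG2 lysates activated with interleukin-1beta and tumor necrosis factor alpha; ATP is 10 uM final.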
# % is set by controls: 0 for no effect and ±100 for the full control effect.
Structure (SMILES),"activity change, negative = inhibition",outcome
C[N+]1(C)CCN(c2ccccc2)CC1,12.4% (inactive),
Cc1c2ccncc2c(C)c2c1[nH]c1ccccc12,,inactive
Clc1ccc(N2C[C@H]3CC[C@@H](C2)N3)nn1,-10.2% (inactive),
CCCN(CCC)C1Cc2cc(OC)c(OC)cc2C1,15% (inactive),
NC(N)=NOCC[C@H](N)C(=O)O,,inactive
CN1CCC(c2c[nH]c3ccc(O)cc23)CC1,,inactive
CCCN(CCC)[C@H]1CCc2c(F)ccc(O)c2C1,,inactive
O=S1(=O)N(CCN2CC=C(c3c[nH]c4cc(F)ccc34)CC2)c2cccc3c2N1CCC3,19.1% (inactive),
NC(=O)c1cc(N2CC2)c([N+](=O)[O-])cc1[N+](=O)[O-],16% (inactive),
NNC(N)=O,,inactive
